Screening results deposited in PubChem BioAssay by National Center for Advancing Translational Sciences (NCATS).
The full list was thinned out, with hits kept by preference.
Pf Dd2 growth = blocks in vitro growth of P. falciparum Dd2; P. falciparum Dd2 growth, SYBR Green, 72 h; Potency, µM (highest dose often 28.9 µM), for inactives: at the top dose activity, negative = inhibition, actives largely listed as inhibitors; hit rate 4.3% among 120,000; AID 1347417; active = well fitted inhibition curve with a large enough effect;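 also: plate controls were DMSO vehicle for no effect and reference drug for full effect; nearly all actives have a fitted effect of over 65% in size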
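Infected erythrocytes (Dd2, 0.3% parasitemia, 2.5% hematocrit final) are added to compound in RPMI-1640/Albumax II medium, grown 72 h at 37C in low oxygen, then lysed with saponin/Triton-X containing SYBR Green and read by fluorescence.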
An asterisk follows results filed as active; i = inactive; [ ] = remark or other dose. Potency is read from the fitted curve at half-maximal effect.

SMILES	Pf Dd2 growth
Cc1ccccc1C(=O)N1CC(c2nc(CCc3ccccc3)no2)C1	-19%
Cc1ccc(C(C)(C)C)c(OCC(=O)NCCc2nc3ccccc3[nH]2)c1	4%
CCOc1ccccc1NC(=O)CN1C(=O)NC(c2ccccc2OCC)C2=C1COC2=O (centres undefined)	-2%
CCn1ccc(C(=O)NCC2Cn3cccc3C(=O)N2Cc2ccccc2)n1 (centres undefined)	2%
O=C(c1ccc2cc[nH]c2c1)N1CCc2c(nc3cc(-c4ccccc4)[nH]n3c2=O)C1	0%
Cc1ccc(CSc2nc3cccnc3n2Cc2ccc(C(=O)NC3CCCCC3)cc2)cc1	-16%
O=c1[nH]c(C2CCCN(Cc3ccc(Cl)cc3)C2)nc2ccc(F)cc12 (centres undefined)	8.9µM*
COc1cccc(N2CC(C(=O)N3CCC(C(=O)N4CCOCC4)C3)NC2=O)c1 (centres undefined)	-7%
Cc1ccc(N2C(=O)c3n[nH]c(C)c3C2c2ccc(C(C)C)cc2)cc1 (centres undefined)	i
COc1ccccc1-n1cc(C(=O)NCc2cc3n(n2)CCNC3)cn1	-6%
CC(=O)NC1(C)CCN(Cc2ccccc2-c2ccccc2Oc2ccccc2)C1 (centres undefined)	5µM*
Cc1noc(-c2cn(C3CCN(C(=O)c4ccc(F)cc4)C3)nn2)n1 (centres undefined)	i
CN1C(=O)[C@@H]2C[C@@H](CN2Cc2ccccc2)Oc2ccccc21	i
CN(Cc1cccnc1)c1ccc2ncc(Nc3ccc(F)cc3)n2n1	-18%[44.1 µM]
CCN(C(=O)Cn1cnc2onc(-c3ccc(F)cc3)c2c1=O)c1cc(C)ccc1C	10µM*
COc1cc2nc(SCC(=O)Nc3ccc(F)cc3)n3nc(CCn4c(C)nc5ccccc54)nc3c2cc1OC	i
CC(=O)c1cc(C(=O)N2CCC(n3nccc3NC(=O)CC(C)C)CC2)cs1	2%
COc1ccc(C(=O)NCc2nnc3cc(-c4nc(C)no4)ccn23)cc1F	-4%
CC(=O)N1CCCC1c1nc(C2CN(C(=O)c3ccsc3)C2)no1 (centres undefined)	-19%
COCCNC(=O)c1ccc2c(c1)N(C)C(CC(=O)N1CCC(O)CC1)CO2 (centres undefined)	-16%
CC(=O)c1cccc(NC(=O)Cn2c(Nc3cc(C)cc(C)c3)nc(C)cc2=O)c1	-60%
O=C1NC[C@@H](CCC(=O)N2CCC(O)CC2)N2C[C@@H](NCc3ccccc3)C[C@@H]12	6%[44.1 µM]
O=C1CO[C@H]2CN(Cc3c[nH]c4ccccc34)C[C@H]2N1	-21%[44.1 µM]
CCC(=O)N1c2ccccc2CC1C(=O)NCCCN1CCN(c2ccc(F)cc2)CC1 (centres undefined)	-13%
Cc1cccc(CNC(=O)Cn2c(-c3cccs3)cc3ccccc32)c1	11µM*
SMILES	Pf Dd2 growth
O=C(c1ccccc1OCC1CCCN(Cc2ccc(O)c(F)c2)C1)N1CCCCC1 (centres undefined)	-24%
CN1C[C@@H]2CCCN3CCC[C@@H]([C@H]23)[C@H]1CCCC(=O)Nc1ccc2c(c1)OCCO2	i
CCN1c2cc(C(=O)NCc3ccccc3)ccc2C(=O)N2CCCCC21 (centres undefined)	-4%
Cc1ccc(C)c2c(C)c(C(=O)N3CCCC(O)(CN4CCCC4)C3)[nH]c12 (centres undefined)	11µM*
COc1ccccc1N1CCN(C(=O)C[C@@H]2CCNC[C@@H]2Cc2cc(COc3ccccc3)on2)CC1	-29%
CCOC(=O)c1c(C)oc2nc(C)nc(NCCCN3CCN(c4cc(Cl)ccc4C)CC3)c12	-20%
COC(=O)[C@@H]1Cc2c([nH]c3ccccc23)[C@H]2C[C@@H](NC[C@H]3CCCO3)C[C@@H](c3ccccc3F)N21	-9%
COc1ccc(NC(=O)[C@@H]2C[C@@H](c3ccc(F)cc3)N(Cc3ccccc3)C2)cc1OC	10µM*
OC1CCOC2(CCN(Cc3ccncc3)CC2)C1 (centres undefined)	6%
CN1c2cc(C(=O)NC3CCCC3)ccc2C(=O)N2CCCCC21 (centres undefined)	i
Cc1cn2nnc(C(=O)NCC3CC3)c2c(=O)[nH]1	42%
O=C(c1c(OCC2CC2)cc(=O)n2c1CCCCC2)N1CCOCC1	62%
Cc1cc(C(=O)NCC2(COc3ccc(C(F)(F)F)cn3)C[C@@H](O)[C@@H](O)C2)n(C)n1 (some centres undefined)	0%
COc1cccc2cc(-c3nc(Nc4cccc(C)c4C)sc3C)c(=O)oc12	5%
O=C(CCC1CCCC1)N1CCC(Cc2nc(C3CC3)n[nH]2)CC1	i
CC(C)n1ccc2c(NC(=O)Cn3nc4c(cc3=O)CCCCC4)cccc21	-26%
COc1ccc(-c2cn3cc(C(=O)NCCO)nc3c(=O)n2CC2CC2)c(F)c1	-30%
Cc1cccc(O[C@H]2COCCN(Cc3nccn3C)C2)n1	11µM*
CC(C)NC(=O)N1Cc2[nH]cnc2C[C@H]1c1nc(-c2ccccc2)no1	i
COC(=O)CNC(=O)C1CCN(S(=O)(=O)c2cccc3nsnc23)CC1	12%
CCCSc1nnc2n(-c3ccc(OC)cc3)c(=O)c3c4c(sc3n12)COC(C(C)C)C4 (centres undefined)	10µM*
COC[C@@H]1CN(C(=O)c2ccc(C#N)cc2)C[C@H]1c1nc(C2CC2)no1	17%
CCCn1cc(S(=O)(=O)c2ccccc2)c(=O)c2cc(F)c(N3CCCC3)cc21	-12%
CC(C)C(=O)N1CCCN(S(=O)(=O)c2ccccc2)CCC(=O)NCC1	-14%
CCOc1ccc(CNCc2c(C(=O)O)n(Cc3ccc(OC)cc3)c3ccccc23)cc1	10µM*
SMILES	Pf Dd2 growth
COC(=O)CNC(=O)N1CCC2(CC1)CC(N(Cc1ccc(F)cc1)C1CC1)CCO2 (centres undefined)	-2%
CCc1ccc(-c2nn(CC(=O)Nc3ccccc3)c3c2cnc2ccc(F)cc23)cc1	10%
COc1ccc(-c2nnc3ccc(N4CCc5ccccc5CC4)nn23)nc1	i
O=C(NC[C@H]1O[C@@H](CC(=O)N2CCN(c3ccc(F)cc3)CC2)[C@H](O)[C@@H]1O)c1ccc(F)c(Cl)c1	11%
Cc1nc(N2CCC(NC(=O)Cc3cccc(F)c3)CC2)cc(C(F)(F)F)n1	-1%
N#Cc1cccc(CN[C@@H]2CO[C@H](CNS(=O)(=O)c3ccccc3)[C@H]2O)c1	-3%[44.1 µM]
CCn1ncc(CN(C)C(=O)c2c(C)oc3c2CN(Cc2ccc(OC)cc2)CC3)c1C	11µM*
CCc1c(C)sc2c1CCN(C(=O)Nc1ccccc1C(=O)OC)C2c1ccc(OC)cc1 (centres undefined)	-8%
COc1cccc(CNC(=O)[C@@H]2C[C@@H](O)CN2C2CCN(C(=O)CCc3ccccc3)CC2)c1	i
OC[C@@H]1CN(Cc2ccco2)C[C@H]1c1ccccn1	i
O=C1NCc2ccccc2CC12CCN(Cc1ccccc1Cl)CC2	-13%
COc1ccc(-c2noc(-c3nnn4c3COC(c3ccc(C)cc3C)C4)n2)c(OC)c1 (centres undefined)	i
COC(=O)C1=CN(CC(=O)Nc2ccccc2C)S(=O)(=O)N=C1C	22%
COc1ccc(Br)cc1CNC(=O)CSc1n[nH]c(-c2ccccc2)n1	3%
CC[C@H]1CN(C(=O)Nc2cccc(OC)c2)CC[C@H]1CC(=O)NCc1ccccc1	13µM*
CN(C)[C@@H]1[C@@H](NC(=O)Cc2noc3ccccc23)[C@H]2CCO[C@H]21	-21%
CN(C)C[C@@H]1CN(Cc2ccccc2)C[C@H]1NC(=O)C1CC=CC1	-6%
Cc1cnc(C2CCOCC2)n1C1CCN(C(=O)Nc2ccc3c(c2)OCCO3)CC1	7.9µM*
COc1ccc(S(=O)(=O)c2cn(C)c3cc(N4CCCCCC4)c(F)cc3c2=O)cc1	8.9µM*
